High-throughput results (PubChem BioAssay)
A selection: hits, their analogues and other compounds. The true share with any hit is near 5.8%.
RORgamma inh = ROR gamma (mouse) transcription inhibition. P51450. Drosophila S2 Gal4-RORgamma UAS-luciferase reporter, 20 h. Potency, µM (doses to about 53.6 µM), actives largely listed as inhibitors. 310,000 tested, 5.4% active; also: nearly all actives have a fitted effect of over 60% in size
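Luciferase reporter read in Schneider cells carrying Gal4-RORγ (mouse) and UAS-Photinus luciferase; cells given compound 1 h before 700 uM copper sulfate induction, then incubated 20 h at ambient temperature.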
TRPV1 potentiator = potentiators of human vanilloid receptor 1 (TRPV1). Q8NER1. TRPV1-expressing cells, Fluo-8 calcium influx, capsaicin EC20 potentiation. potentiation, % at 8.33 µM. 320,000 tested, 0.02% active. AID 540277; in the data active = potentiation above about 80%; inconclusive = between about 30% and that limit
Target sequence (Q8NER1 whole entry, looked up): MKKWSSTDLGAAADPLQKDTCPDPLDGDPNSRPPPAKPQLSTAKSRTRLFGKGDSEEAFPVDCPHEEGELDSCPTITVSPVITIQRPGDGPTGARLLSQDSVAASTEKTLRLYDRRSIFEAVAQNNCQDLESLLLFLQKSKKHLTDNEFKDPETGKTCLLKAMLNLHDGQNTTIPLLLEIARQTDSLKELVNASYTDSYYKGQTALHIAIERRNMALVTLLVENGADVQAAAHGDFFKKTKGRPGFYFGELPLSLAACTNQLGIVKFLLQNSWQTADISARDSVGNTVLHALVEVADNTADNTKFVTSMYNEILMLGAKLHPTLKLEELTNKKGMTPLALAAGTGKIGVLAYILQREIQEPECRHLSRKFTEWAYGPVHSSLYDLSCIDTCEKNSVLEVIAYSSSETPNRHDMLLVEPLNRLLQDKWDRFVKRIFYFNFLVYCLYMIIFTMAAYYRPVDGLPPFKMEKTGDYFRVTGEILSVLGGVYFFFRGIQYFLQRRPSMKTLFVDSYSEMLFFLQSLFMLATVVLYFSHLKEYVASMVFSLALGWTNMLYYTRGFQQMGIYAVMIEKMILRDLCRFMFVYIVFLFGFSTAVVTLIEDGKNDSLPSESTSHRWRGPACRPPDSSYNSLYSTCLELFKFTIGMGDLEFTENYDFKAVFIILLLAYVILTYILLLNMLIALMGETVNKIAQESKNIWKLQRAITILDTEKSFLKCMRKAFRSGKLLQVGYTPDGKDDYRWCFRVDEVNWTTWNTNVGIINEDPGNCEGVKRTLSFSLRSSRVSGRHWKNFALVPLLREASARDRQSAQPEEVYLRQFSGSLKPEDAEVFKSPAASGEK
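Cells expressing TRPV1 were dye-loaded with Fluo-8 and read kinetically: 10 s baseline, 3 min after compound (agonist portion), then 2 min after EC20 capsaicin (allosteric enhancer portion). Calcium-bound dye fluorescence at 480/520 nm.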
Gal4-VP16 FLuc = inhibits Gal4-VP16 luciferase reporter, ROR gamma counter-screen. AID 2546. Potency, µM (series often up to 53.6 µM), hits mostly inhibitors. Drosophila S2 Gal4-VP16 UAS-luciferase, luminescence, 20 h. 310,000 tested, 3.5% active;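 also: Gal4-VP16 expression switched on by copper sulfate through the metallothionein promoter; nearly all actives have a fitted effect of over 50% in size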
TRPV1 agonist = agonists of human vanilloid receptor 1 (TRPV1); Q8NER1; TRPV1-expressing cells, Fluo-8 calcium influx, agonist mode; activation, % at 8.33 µM; 320,000 tested, 0.19% active; in the data active = activation above about 80%; inconclusive = between about 30% and that limit
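Cells expressing TRPV1 were dye-loaded with Fluo-8 and read kinetically: 10 s baseline, 3 min after compound (agonist portion), then 2 min after EC20 capsaicin (allosteric enhancer portion). Calcium-bound dye fluorescence at 480/520 nm.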
uPA generation = blocks generation of uPA at the cell surface | cell surface uPA generation assay, qHTS | Potency, µM (top dose mostly 38.3 µM), actives largely listed as inhibitors | 330,000 tested, 0.31% active | AID 540303; active = well fitted inhibition curve with a large enough effect; inconclusive = small, poorly fitted or top-dose-only effect; inactive = no such curve, though single readings can be large or run the other way; tested in mouse RAW 264.7 cells; also: nearly all actives have a fitted effect of over 55% in size
Hits are given with their value; – = inactive; ? = inconclusive; · = not tested or not shown; [ ] = another dose, or the depositor's remark. Unless noted, calls follow the shape of the dose curve; as a rule, active = well fitted curve in the direction sought with a large enough effect; inconclusive = small, poorly fitted or top-dose-only effect, or another doubt; inactive = no such curve, though single readings can be large; an effect the other way counts as inactive or inconclusive.

SMILES	RORgamma inh	TRPV1 potentiator	Gal4-VP16 FLuc	TRPV1 agonist	uPA generation
O=C(NC(=S)Nc1c(F)cc(F)cc1Br)c1ccc2c(c1)OCCO2	7.9µM	–	?	–	–
CCOc1cc(/C=N/N=C(N)N)ccc1OCc1ccc(Cl)cc1	?	–	8.9µM	–	–
CCCn1c(C(O)c2ccc(C)cc2)nc2ccccc21 (stereo unspecified)	2.8µM	–	?	–	–
COc1ccc(CNc2nc(-c3ccccc3CN(C)C)nc3ccccc23)c(OC)c1	13µM	·	?	·	·
N#C/C(=C(/O)c1ccc([N+](=O)[O-])o1)c1nc2ccccc2[nH]1	–	–	–	–	–
CC(C)(C)c1ccc(OCCCn2ccnc2)cc1	–	–	25µM	?	–
Cc1cc(C)cc(C(=O)OCC(=O)NCC(F)(F)F)c1	–	?	–	–	–
CCc1nnc(NC(=O)c2nc(S(=O)(=O)Cc3ccc(C)cc3)ncc2Cl)s1	16µM	–	11µM	–	–
Cc1cc([N+](=O)[O-])ccc1NC(=S)NC(=O)Cc1ccccc1	22.4µM	–	?	?	–
O=C(N/N=C/c1ccccc1O)NC12CC3CC(CC(C3)C1)C2	?	–	16µM	?	–
COc1cc(/C=C(\C#N)c2nc3c(s2)CCCC3)ccc1O	8.9µM	–	?	–	·
Cc1nonc1OCCNCc1c(C(=O)N(C)C)nc2ccc(Cl)cn12	3.2µM	–	2.8µM	–	–
COc1ccc(N(C(=O)c2snc(C(N)=O)c2N)C(C(=O)NC2CCCC2)c2ccc(F)cc2)c(OC)c1 (stereo unspecified)	–	–	?	–	–
CC(OC(=O)CC1CC2CCC1C2)C(=O)Nc1ccc(C(N)=O)cc1 (stereo unspecified)	·	–	·	?	–
O=C(Cn1cc(C(=O)C(F)(F)F)c2ccccc21)N1CCOCC1	–	–	–	–	–
O=C(NCCSCc1ccco1)Nc1ccc(Cl)cc1	?	–	?	?	–
BrC/C=C/CBr	–	·	–	·	·
Cc1ccc(C(=O)Nc2ccc(S(=O)(=O)N3CCOCC3)cc2)cc1C	–	–	–	82	–
O=C(c1ccccc1O)N1N=C(c2ccccc2)CC1(O)C(F)(F)F (stereo unspecified)	8.9µM	–	?	–	–
CCN(c1ccccc1)S(=O)(=O)c1ccc(C(=O)Nc2cccc(C)n2)cc1	·	–	·	–	–
N#Cc1ccc(/C=C\c2nccc3c2[nH]c2ccccc23)cc1	0.45µM	–	2.2µM	90	–
O=[N+]([O-])c1cc([N+](=O)[O-])c(Oc2c(F)cccc2F)cc1NN1CCCCC1	–	–	–	?	–
CC(C)c1cc(C(=O)NNC(=S)NC2CCCCC2)cs1	?	–	?	?	–
CCN1C(=O)/C(=C\c2ccncc2)SC1=Nc1ccc(C)c(C)c1	11µM	–	?	–	–
Cc1ccn2cc(CSc3ccccc3N)nc2c1	13µM	–	–	–	·
SMILES	RORgamma inh	TRPV1 potentiator	Gal4-VP16 FLuc	TRPV1 agonist	uPA generation
O=Cc1c[nH]c2ccccc12	·	–	·	–	·
O=C(Nc1nccs1)c1ccc(Br)s1	11µM	–	?	–	–
CCOC(=O)[C@H]1[C@H]2COc3ccc(Cl)cc3[C@@H]2N2C(=O)c3ccccc3NC(=O)[C@@]12C	·	–	·	?	–
CCSc1ncc(Cl)c(C(=O)Nc2ccccc2OC)n1	–	–	–	–	–
CC(/C=C/c1ccccc1)=N\NC(=O)c1cc(C)nc2ccccc12	14µM	·	?	·	–
CSc1nc(=S)c2[nH]c(=S)[nH]c2[nH]1	–	–	–	–	–
Cc1ccc2c(c1[N+](=O)[O-])C(=O)c1ccccc1C2=O	–	·	?	·	·
CCOC(=O)c1cnc(-n2nc(C)cc2C)nc1Nc1ccc2c(c1)OCO2	–[10 µM]	–	–	–	·
CCc1nc2ccccc2c(C(=O)Oc2ccc(C(=O)OC)cc2)c1C	–[10 µM]	–	–	–	–
